Data reported in PubChem BioAssay AID594 (National Center for Advancing Translational Sciences (NCATS), 2007).
In all, about 59,000 compounds went through this assay and about 30 (0.05%) were called active. Rule as the data show it: active = max dye-equivalent concentration above about 11 nM; inconclusive = between about 1.1 nM and that limit; inactive = weaker than that. What follows is part of a selection rich in actives, with near analogues and random picks from the rest.

Assay: qHTS Assay for Spectroscopic Profiling in Rhodamine Spectral Region
Conditions: Rhodamine-region fluorescence, 547/598 nm, Tris buffer; active compounds read high
Source text: NIH Molecular Libraries Screening Centers Network [MLSCN] NIH Chemical Genomics Center [NCGC] […] Occasionally, the artifactual effect may originate from the compound#s own spectral or other biophysical properties which generally tend to track its assay concentration. Pre-screening/profiling the library with respect to the compounds# spectral properties should help one exclude false positives early on. While the most informative fluorescent profiling data set is obtained by performing a full excitation and emission scan of each well by using a monochromator-based plate reader, such an approach is practical only on a very limited scale as scanning each well requires long time. An alternative approach, applied here, is to perform plate reader scans using selected excitation and emission wavelength pairs to generate a multidimensional relational database that correlates compound concentration and the respective relative fluorescence intensity at a given wavelength set. A standard curve of rhodamine present on each plate as six-point concentration series, was used to compute a normalized fluorescence response, termed dye-equivalent concentration, for each compound at each concentration.
NCGC Assay Protocol Summary: Buffer: 100 mM Tris buffer, pH 8.0 Dye standard plate: The wells in columns 1 through 4 of a Kalypsys polypropylene 1536-well compound plate were filled with standard solutions of fluorophore corresponding to the spectral region of interest. Solutions of rhodamine were placed in the following wells: E1, F1: 3 mM, E2, F2: 300 uM, E3, F3: 30 uM, E4, F4: zero (DMSO), G1, H1: 3 uM, G2, H2: […], G3, H3: 300 nM, G4, H4: zero (DMSO). Assay Steps: Six uL of buffer were dispensed to 1536-well Greiner black plates. Compounds and dye standards (23 nL) were transferred via Kalypsys PinTool. The plates were incubated for 15 min at room temperature, and then read on ViewLux (Perkin-Elmer) High-throughput CCD imager using 547 nm and 598 nm excitation and emission filter set. Keywords: NIH Roadmap, MLSCN, MLI, MLSMR, qHTS, NCGC, Rhodamine , Fluorescent Profiling.

| SMILES | max dye-equivalent concentration |
| --- | --- |
| C/C(O)=C\c1nc(=O)c2c(C)cc(C)nc2n1-c1ccccc1 | inactive |
| CCOC(=O)Cc1c(C)nc2c(C#N)c(C)nn2c1C | inactive |
| CCC(=O)Nc1ccccc1N1CCN(S(C)(=O)=O)CC1 | inactive |
| COc1ccc(-c2cc3ccc(OCc4nn[nH]n4)cc3oc2=O)cc1 | inactive |
| CCC(c1nnnn1Cc1ccccc1)N(Cc1cc2cc(OC)ccc2[nH]c1=O)CC1CCCO1 (stereo unspecified) | inactive |
| CN(c1ccccc1)c1ccc(/C=c2\s/c(=C(/C#N)C(=O)C(C)(C)C)n(Cc3ccco3)c2=O)cc1 | 36 nM (active) |
| O=C(c1cc(C(F)(F)F)cc(C(F)(F)F)c1)N1CCC2(CCCN(c3ccccn3)C2)CC1 | inactive |
| CCCCc1nccn1CCn1ccnc1CCCC | inactive |
| CC(=O)c1c(C)c[nH]c1C | inactive |
| COc1ccc(Cl)cc1S(=O)(=O)N1CCN(CC(=O)C(C)(C)C)CC1 | inactive |
| COc1ccc(S(=O)(=O)NC2(C(F)(F)F)N=C3SCCN3C2=O)cc1 (stereo unspecified) | inactive |
| COC(=O)CN(c1cccc(C(C)=O)c1)S(C)(=O)=O | inactive |
| CCOc1nc(-c2ccc(OC)cc2)ccc1-c1noc(-c2cc(OC)c(OC)c(OC)c2)n1 | inactive |
| Cc1ccsc1C(C(=O)NC1CCCCC1)N(C(=O)Cc1cccs1)C1CC1 (stereo unspecified) | inactive |
| OCCCNC(c1ccccc1)c1ccc(O)cc1 (stereo unspecified) | inactive |
| Cc1ccc2nc(CC(=O)c3ccc4ccccc4c3)c(=O)[nH]c2c1 | inactive |
| O=C(Nc1ccon1)c1sc2ccccc2c1Cl | inactive |
| COc1ccc(CCNC(=O)CN2CCC(n3nnc4cc(F)ccc43)CC2)cc1OC | inactive |
| CCOC(=O)c1cc2cc(C)ccc2[nH]1 | inactive |
| Cc1nc2cc(-c3ccc(F)cc3)nn2c(N2CCOCC2)c1C | inactive |
| O=C(Nc1nc2cc3c(cc2s1)OCCO3)c1cccc(S(=O)(=O)N2CCOCC2)c1 | inactive |
| Cc1ccc(Cn2nnc3c(=O)n(CC(=O)N4CCCCC4)cnc32)cc1 | inactive |
| O=C(Nc1ccc(NC(=O)c2cccs2)cn1)c1ccco1 | inactive |

| SMILES | max dye-equivalent concentration |
| --- | --- |
| Clc1ccc(Nc2nc(-c3cccs3)cs2)nc1 | inactive |
| O=C(OCC(O)C(O)COC(=O)c1ccccc1)c1ccccc1 (stereo unspecified) | inactive |
| Cc1ccc(CC2CC(=O)N(c3ccc4c(c3)OCCO4)C2=O)cc1 (stereo unspecified) | inactive |
| O=S(=O)(NCc1cccnc1)c1ccc(Br)s1 | inactive |
| CCN(CC)c1ccc(C(=O)OCC(=O)c2ccco2)cc1 | inactive |
| Cc1cccc(N=C2NC(=O)CS2)c1C | inactive |
| CCCCCOC(=O)NCCOC(=O)Nc1ccc(C(=O)OCC)cc1 | inactive |
| Cc1cccc(OCc2nnc(SCc3nc4cc(C(F)(F)F)ccc4c(=O)[nH]3)o2)c1 | inactive |
| Cc1ccc(NC(=O)Cn2nc(C)c3ccccc3c2=O)c(C)c1 | inactive |
| O=C(Nc1ccccc1)Nc1ccccc1C(=O)NCc1ccco1 | inactive |
| CC1CCCC(NC(=O)CN2CCN(Cc3ccc(Cl)cc3)C2=O)C1C (stereo unspecified) | inactive |
| Cc1cc(=O)n2nc(N3CCCC3C(=O)NCCCN3CC(C)CC(C)C3)sc2n1 (stereo unspecified) | inactive |
| CCn1c(=O)cc(OCC(=O)NCCCN2CCN(c3cccc(Cl)c3)CC2)c2ccccc21 | inactive |
| Cc1ccccc1NC(=O)c1cc(S(=O)(=O)N2CCOCC2)cs1 | inactive |
| Cc1ccc2nc(NCCCNC(=O)c3cnccn3)c(C#N)cc2c1 | inactive |
| COc1ccc(Cl)cc1S(=O)(=O)Nc1cccc(C(=O)O)c1 | inactive |
| O=C(NCc1ccco1)c1sc2cccc(F)c2c1Cl | inactive |
| CC(=O)OCc1cc2cc(C)ccc2[nH]c1=O | inactive |
| CCCn1c(SCC(=O)Nc2cccc(C(=O)OCC)c2)nnc1-c1ccoc1C | inactive |
| CCOC(=O)CN1CC23C=CC(O2)C(C(=O)Nc2ccc(F)cc2)C3C1=O (stereo unspecified) | inactive |
| O=C(CSc1nc2cc3c(cc2c(=O)n1CCC1=CCCCC1)OCO3)NCc1ccco1 | inactive |
| COc1cc(Cl)c(C)cc1NC(=O)CSc1nnc(-c2cccnc2)n1Cc1ccco1 | inactive |
| FC(F)(F)c1ccccc1-c1cc(NCc2ccccc2)ncn1 | inactive |

| SMILES | max dye-equivalent concentration |
| --- | --- |
| CC1CCCN(C(=O)Cn2c(=O)oc3ccccc32)C1 (stereo unspecified) | inactive |
| O=C(O)[C@@H](O)Cc1ccccn1 | inactive |
| CN(C)c1ncc2nc(-c3ccc(F)cc3)c(=O)n(Cc3ccc(F)cc3)c2n1 | inactive |
| CCOc1ccc(CN(Cc2ccco2)C(c2cccs2)c2nnnn2C(C)(C)C)cc1 (stereo unspecified) | inactive |
| CCn1c(NCCc2ccc(OC)c(OC)c2)nc2c1c(=O)n(C)c(=O)n2C | inactive |
| C[C@H](NC(=O)OC(C)(C)C)c1nnc(SCC(=O)Nc2ccc(Br)cc2)o1 | inactive |
| CCOC(=O)N1CCN(C(=O)c2cc3c(ccc4ccccc43)oc2=O)CC1 | inactive |
| Cc1cccc(N2CCN(C(=O)C3CCN(S(=O)(=O)c4cnc[nH]4)CC3)CC2)c1C | inactive |
| O=c1[nH]c(-c2cccs2)nc2ccccc12 | inactive |
| CCOc1ccc(NCCC(=O)c2ccc3c(c2)OCO3)cc1 | inactive |
| O=C(O)[C@@H]1CCCN1c1ncnc2sc3c(c12)CCC3 | inactive |
| COc1ccc(C)cc1NC(=O)CSc1nc(SC)ns1 | inactive |
| COc1ccc2[nH]c3cc4c(=O)c5cc(OC)ccc5[nH]c4cc3c(=O)c2c1 | inactive |
| Nc1nonc1-c1noc(-c2ccc(Br)o2)n1 | inactive |
| CC(C)(O)C#Cc1ccc(C(=O)N2CCC(C(N)=O)(N3CCCCC3)CC2)cc1 | inactive |
| O=C(c1cnccn1)N1CCC2(CCCN(Cc3ccccc3)C2)CC1 | inactive |
| COCCOC(=O)C1=C(C)Nc2nc(C)nn2C1c1ccccc1 (stereo unspecified) | inactive |
| CCCCSc1nnc(-c2ccc(NC(=O)CC)cc2)n1C | inactive |
| CC(=O)c1ccc(-n2nnnc2SCC(=O)N2CCN(C(=O)c3ccco3)CC2)cc1 | inactive |
| Cc1ccc(SCc2cc(=O)[nH]c(N3CCCCC3)n2)cc1 | inactive |
| C[C@H](CCC(=O)O)[C@H]1CC[C@@H]2[C@H]3CC[C@H]4C[C@H](O)CC[C@@]4(C)[C@@H]3CC[C@@]21C | inactive |
| CNC(=O)c1cc2c(ccc3ccccc32)oc1=N | inactive |
| CC(=O)Nc1ccc(S(=O)(=O)N2CCN(CCCOc3cc(C)ccc3C)CC2)cc1 | inactive |

| SMILES | max dye-equivalent concentration |
| --- | --- |
| CN(c1ccc(C(=O)N2CCc3ccccc3C2)cc1)S(C)(=O)=O | inactive |
| CN(CC(=O)NC1CCCCC1)S(=O)(=O)c1ccc(Br)s1 | inactive |
| O=C(CN(CC1CCCO1)C(=O)CNS(=O)(=O)c1ccccc1)NCc1ccccc1 (stereo unspecified) | inactive |
| Cc1nc2nc(CSc3nc4ccccc4s3)cc(=O)n2[nH]1 | inactive |
| Cc1noc(C)c1-c1cc(NCc2cccnc2)ncn1 | inactive |
| COc1ccc2c(c1)CCc1c(C(=O)N3CCCC3)noc1-2 | inactive |
| O=C(C1CCC(C(=O)N2CCCC2)CC1)N1CCCC1 (stereo unspecified) | inactive |
| Cc1nc2ccc(S(=O)(=O)NCC(=O)NCCN3CCCCC3C)cc2s1 (stereo unspecified) | inactive |
| Cn1c(=O)c2c(ncn2CC(=O)N2CCN(c3ccccc3)CC2)n(C)c1=O | inactive |
| CCOc1ccccc1/C=c1\sc2nc(-c3ccco3)nn2c1=O | inactive |
| Cc1cc(=O)oc(C)c1C(=O)NC1CC(C)(C)NC(C)(C)C1 | inactive |
| CCOC(=O)CSc1nc2c(sc(=S)n2CCc2ccccc2)c(=O)n1Cc1ccco1 | inactive |
| COCCNC(=O)CN(C(=O)CCC(=O)Nc1cc(C)on1)c1ccc(C)cc1C | inactive |
| CCN1CCN(C(=O)c2ccccc2N(C)S(=O)(=O)c2ccc(C)cc2)CC1 | inactive |
| CCCC(=O)Nc1nnc(CC(=O)OCC)s1 | inactive |
| Cc1ccc(C)c(NC(=O)C2CCCN2C(=O)OC(C)(C)C)c1 (stereo unspecified) | inactive |
| C/C(=C(\C#N)C(=O)NCCCN1CCOCC1)N(C)C | inactive |
| CCN(CC)c1ccc2cc(C(=O)O)c(=O)oc2c1 | inactive |
| Cc1ccc(C(=O)Nc2ccccc2C(=O)NC2CCCCC2)cc1S(=O)(=O)N1CCOCC1 | inactive |
| O=C(CSc1nnc(-c2ccccc2)o1)N1CCOCC1 | inactive |
| O=S(=O)(c1ccc(Sc2nnc3ccccn23)nc1)N1CCOCC1 | inactive |
| Cc1ccc(-n2nc3c(c2NC(=O)c2ccc4c(c2)OCO4)CSC3)c(C)c1 | inactive |
